The supplement of paper PMC3342239
Where a name gives a salt, the structure may show the parent alone.

test system: Saccharomyces cerevisiae; assay: fraction of cells in G1 phase (DNA content, flow cytometry); higher = more cells with unreplicated DNA (G1 delay); conditions: temperature: 30 C; YPD; BY4741 PDR5+ SNQ2+; drug added to: actively dividing cells; 4.33 h
Protocol: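 S. cerevisiae cultures in YPD at 30°C were treated with each drug of the Enzo FDA-approved library at 20 µg/ml (final µM given per drug). Cells were fixed after 6–7 h (S1) or 6 h (S2), or after 4.33 h for BY4741 (S3), then stained with SYTOX Green. %G1 is the Dean-Jett-Fox G1 peak area divided by the G1+G2/M peak areas, written as a fraction and averaged over at least two independent experiments. DMSO reference: mean ~0.49; >0.60 is called High G1 and <0.3876 Low G1. Scale: lower means mitotic delay.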

Row | SMILES | fraction of cells in G1 phase
1 | CC1=C(/C=C/C(C)=C/C=C/C(C)=C/C(=O)Nc2ccc(O)cc2)C(C)(C)CCC1 [Fenretinide] (51.0779 µM) | 0.462
2 | CC[C@H](C)C(=O)O[C@H]1C[C@@H](C)C=C2C=C[C@H](C)[C@H](CC[C@@H]3C[C@@H](O)CC(=O)O3)[C@H]21 [Lovastatin] (49.4375 µM) | 0.402
3 | CC(C)COCC(CN(Cc1ccccc1)c1ccccc1)N1CCCC1 (configuration not stated) [Bepridil] (48.4262 µM) | 0.391
4 | C[C@]12CCC(=O)C=C1C=C[C@@H]1[C@@H]2CC[C@@]2(C)[C@H]1CC[C@@]21CCC(=O)O1 [Canrenone] (58.7429 µM) | 0.453
5 | CCC(C)n1ncn(-c2ccc(N3CCN(c4ccc(OCC5COC(Cn6cncn6)(c6ccc(Cl)cc6Cl)O5)cc4)CC3)cc2)c1=O (configuration not stated) [Itraconazole] (28.3427 µM) | 0.493

same assay, conditions: temperature: 30 C; YPD; JTY2953 pdr5 snq2 (sensitized); drug added to: actively dividing cells; 6 h

Row | SMILES | fraction of cells in G1 phase
6 | CC1=C(/C=C/C(C)=C/C=C/C(C)=C/C(=O)Nc2ccc(O)cc2)C(C)(C)CCC1 [Fenretinide] (51.0779 µM) | 0.681
7 | CC[C@H](C)C(=O)O[C@H]1C[C@@H](C)C=C2C=C[C@H](C)[C@H](CC[C@@H]3C[C@@H](O)CC(=O)O3)[C@H]21 [Lovastatin] (49.4375 µM) | 0.698
8 | O=C1Nc2ccc(Cl)cc2[C@@](C#CC2CC2)(C(F)(F)F)O1 [Efavirenz] (63.355 µM) | 0.4
9 | CN1CCC[C@@H]1CCO[C@](C)(c1ccccc1)c1ccc(Cl)cc1 [Clemastine fumarate] (58.1564 µM) | 0.585
10 | CC(C)COCC(CN(Cc1ccccc1)c1ccccc1)N1CCCC1 (configuration not stated) [Bepridil] (48.4262 µM) | 0.637
11 | Clc1ccc(C(Cn2ccnc2)OCc2ccsc2Cl)c(Cl)c1 (configuration not stated) [Tioconazole] (51.5839 µM) | 0.427
12 | C[C@]12CCC(=O)C=C1C=C[C@@H]1[C@@H]2CC[C@@]2(C)[C@H]1CC[C@@]21CCC(=O)O1 [Canrenone] (58.7429 µM) | 0.649
13 | CCC(C)n1ncn(-c2ccc(N3CCN(c4ccc(OCC5COC(Cn6cncn6)(c6ccc(Cl)cc6Cl)O5)cc4)CC3)cc2)c1=O (configuration not stated) [Itraconazole] (28.3427 µM) | 0.751

same assay, conditions: temperature: 30 C; YPD; JTY2953 pdr5 snq2 (sensitized); drug added to: cultures diluted from stationary phase; 6-7 h

Row | SMILES | fraction of cells in G1 phase
14 | CC1=C(/C=C/C(C)=C/C=C/C(C)=C/C(=O)Nc2ccc(O)cc2)C(C)(C)CCC1 [Fenretinide] (51.0779 µM) | 0.604
15 | CCN1CCC[C@H]1CNC(=O)c1c(OC)ccc(Br)c1OC [Remoxipride] (53.8681 µM) | 0.525
16 | CC(=O)CCCCn1c(=O)c2c(ncn2C)n(C)c1=O [Pentoxifylline] (71.8614 µM) | 0.487
17 | CC(C[N+](C)(C)C)OC(N)=O (stereo not drawn) [Carbamyl-beta-methylcholine Cl] (124.05 µM) | 0.5
18 | CC[C@H](C)C(=O)O[C@H]1C[C@@H](C)C=C2C=C[C@H](C)[C@H](CC[C@@H]3C[C@@H](O)CC(=O)O3)[C@H]21 [Lovastatin] (49.4375 µM) | 0.747
19 | CC(C)(Oc1ccc(CCNC(=O)c2ccc(Cl)cc2)cc1)C(=O)O [Bezafibrate] (55.2748 µM) | 0.517
20 | CN1CCN(C2=Nc3cc(F)ccc3Cc3ccccc32)CC1 [Fluperlapine] (64.6434 µM) | 0.512
21 | O=C1Nc2ccc(Cl)cc2[C@@](C#CC2CC2)(C(F)(F)F)O1 [Efavirenz] (63.355 µM) | 0.879
22 | COC(=O)Nc1nc2cc(C(=O)c3ccccc3)ccc2[nH]1 [Mebendazol] (67.7277 µM) | 0.352
23 | Cc1cc2c(s1)Nc1ccccc1N=C2N1CCN(C)CC1 [Olanzapine] (64.0123 µM) | 0.527
24 | CCN1CCCC1CNC(=O)c1cc(S(=O)(=O)CC)c(N)cc1OC (configuration not stated) [Amisulpride] (54.1272 µM) | 0.471
25 | C[N+](C)(C)CCOC(N)=O [Carbamylcholine Cl] (135.871 µM) | 0.506
26 | CN1CCC[C@@H]1CCO[C@](C)(c1ccccc1)c1ccc(Cl)cc1 [Clemastine fumarate] (58.1564 µM) | 0.66
27 | O=C(CCCCCCC(=O)Nc1ccccc1)NO [Vorinostat] (75.6716 µM) | 0.482
28 | CN1CCN(CC(=O)N2c3ccccc3C(=O)Nc3cccnc32)CC1 [Pirenzepine 2HCl] (56.9133 µM) | 0.534
29 | COCCOC(=O)C1=C(C)NC(C)=C(C(=O)OC(C)C)C1c1cccc([N+](=O)[O-])c1 (configuration not stated) [Nimodipine] (47.7954 µM) | 0.521
30 | CC(C)COCC(CN(Cc1ccccc1)c1ccccc1)N1CCCC1 (configuration not stated) [Bepridil] (48.4262 µM) | 0.601
31 | CN[C@@H]1[C@@H](O[C@H]2O[C@H](CO)[C@@H](N)[C@H](O)[C@H]2O)OC2C[C@@H](N)[C@@H](O[C@H]3[C@H](O)[C@@H](O)[C@H](N)C[C@@H]3N)OC2[C@@H]1O (some centres not stated) [Apramycin] (37.0653 µM) | 0.449
32 | CCOC(=O)OC(C)OC1=C(C(=O)Nc2ccccn2)N(C)S(=O)(=O)c2ccccc21 (configuration not stated) [Ampiroxicam] (44.6957 µM) | 0.5
33 | CCCCC(C)(O)C/C=C/[C@H]1[C@H](O)CC(=O)[C@@H]1CCCCCCC(=O)OC (mixture of isomers) [Misoprostol] (52.2814 µM) | 0.499
34 | CN(C/C=C/C#CC(C)(C)C)Cc1cccc2ccccc12 [Terbinafine HCl] (68.6247 µM) | 0.5
35 | COc1cc2nc(N3CCN(C(=O)C4CCCO4)CC3)nc(N)c2cc1OC (configuration not stated) [Terazosin HCl] (51.6206 µM) | 0.504
36 | O=C(N[C@H](CO)[C@H](O)c1ccc([N+](=O)[O-])cc1)C(Cl)Cl [Chloramphenicol] (61.8937 µM) | 0.482
37 | Clc1ccc(C(Cn2ccnc2)OCc2ccsc2Cl)c(Cl)c1 (configuration not stated) [Tioconazole] (51.5839 µM) | 0.863
38 | CC(COc1ccccc1)N(CCCl)Cc1ccccc1 (configuration not stated) [Phenoxybenzamine HCl] (58.7717 µM) | 0.514
39 | CC(C(=O)O)c1ccc2c(c1)Cc1cccnc1O2 (configuration not stated) [Pranoprofen] (78.3466 µM) | 0.479
40 | O=P(O)(O)C(O)(Cn1ccnc1)P(=O)(O)O [Zoledronic acid] (73.5045 µM) | 0.486
41 | C[C@]12CCC(=O)C=C1C=C[C@@H]1[C@@H]2CC[C@@]2(C)[C@H]1CC[C@@]21CCC(=O)O1 [Canrenone] (58.7429 µM) | 0.612
42 | CCC(C)n1ncn(-c2ccc(N3CCN(c4ccc(OCC5COC(Cn6cncn6)(c6ccc(Cl)cc6Cl)O5)cc4)CC3)cc2)c1=O (configuration not stated) [Itraconazole] (28.3427 µM) | 0.667
